Inconclusive results are not listed. Calls of active or inactive are those of the source. Calls follow the shape of the dose curve; as a rule, active = well fitted inhibition curve with a large enough effect in the repeat runs; inconclusive = weak or mixed curves; inactive = flat fitted curve, though single readings scatter. Numbered stars: 1 amine (or outer) side, 2 acyl side, 3 side chain; on linkers, the order of the positions; unused ones are H or OH. Bridge positions count the residues as written; N and C are the ends. Square brackets hold non-standard residues; d marks the D form. Peptide text beside a SMILES is read from it. I, II: the chains in the order shown. Actinocin(9to1) = Cc1c2oc3c(C)ccc(C(=O)[*:1])c3nc-2c(C(=O)[*:2])c(N)c1=O; aThr = C[C@H](O)[C@H](N)C(=O)O; NMeV = CN[C@H](C(=O)O)C(C)C; Sar = CNCC(=O)O

The results in this text go back to PubChem BioAssay (NCATS).
% is scaled to controls: 0 for no effect and ±100 for the full control effect; potency is read from the fitted curve at half-maximal effect.

The target in this assay is Cytochrome P450 2D6 (Homo sapiens) (UniProt P10635). Briefly: Cytochrome P450 family 2 subfamily D member 6 (CYP2D6) small molecule antagonists: luciferase biochemical (cell-free) qHTS assay (AID 1645840). Also: nearly all actives have a fitted effect of over 55% in size. As to conditions: P450-Glo CYP2D6 enzyme, luciferin luminescence, 1 h; series mostly up to 57.4 µM; activity change, negative = inhibition: at the top concentration. On the procedure: National Center for Advancing Translational Sciences [NCATS] Assay Overview: Cytochrome P450 (CYP) enzymes are membrane-bound hemeproteins that play a key role in metabolism of drugs and xenobiotics. Assaying the effect of chemicals on CYP isozymes is useful to minimize the adverse drug reactions and toxicities in drug development process. Chemical compounds were tested for their effect on CYP enzyme activities by using P450-Glo (TM) screening systems (Promega Corporation, Madison, WI). These systems provide a luminescent method containing proluciferin substrates and are converted to luciferin products by CYP isozymes. The luciferin products formed are detected with a luciferin detection reagent, and the amount of light produced is proportional to CYP activity. P450-Glo (TM) CYP2D6 screening system (Catalog. No. V9890) was used to detect the compounds that interfere in CYP2D6 activity.
Cytochrome P450 2D6 (Homo sapiens), sequence (P10635 whole entry, looked up): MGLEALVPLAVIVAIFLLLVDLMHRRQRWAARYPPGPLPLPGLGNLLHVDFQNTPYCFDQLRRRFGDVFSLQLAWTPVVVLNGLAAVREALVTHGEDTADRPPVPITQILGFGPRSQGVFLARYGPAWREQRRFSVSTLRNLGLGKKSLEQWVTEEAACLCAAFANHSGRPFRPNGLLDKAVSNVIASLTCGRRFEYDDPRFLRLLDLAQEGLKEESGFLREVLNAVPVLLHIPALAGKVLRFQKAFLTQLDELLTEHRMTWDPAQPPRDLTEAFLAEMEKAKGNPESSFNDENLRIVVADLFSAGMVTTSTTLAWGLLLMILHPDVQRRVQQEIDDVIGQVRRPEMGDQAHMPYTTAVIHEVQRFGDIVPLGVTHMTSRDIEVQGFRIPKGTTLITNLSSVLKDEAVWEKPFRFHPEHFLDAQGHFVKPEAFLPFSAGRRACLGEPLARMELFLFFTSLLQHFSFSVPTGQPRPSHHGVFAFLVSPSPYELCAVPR
Assay Protocol Summary: Two ul of enzyme-substrate mix was dispensed into medium binding white/solid 1536-well plates (Greiner Bio-One North America Inc., Monroe, NC) using a Flying Reagent Dispenser (FRD, Aurora Discovery, San Diego, CA). […] The assay plates were incubated at room temperature for 10 min. Then 2 ul of NADPH regeneration solution was added to each well of the assay plates using an FRD and incubated at room temperature for 1 h. The reaction was stopped by adding 4 ul of detection reagent using an FRD and after 20 min incubation at room temperature, the luminescence signal was measured using a ViewLux plate reader (Perkin Elmer, Shelton, CT). Data were expressed as relative luminescence units.
(In qHTS, concentration-response curves come from the screen itself.)
As for `CC(=O)N1CCN([C@H]2CCN(C(=O)N(C)[C@H](C)c3cc(C(F)(F)F)cc(C(F)(F)F)c3)[C@@H](c3ccc(F)cc3C)C2)CC1`, the Potency is 26.8 µM (active).
On the same count and under the same terms, the value for `Fc1ccccc1CNCc1ccc(-c2ccnc3[nH]ccc23)cc1` was 0.477 µM (active); that for `CCOC(=O)c1cccc(CNc2ccc(N(C)C(=O)Nc3ccccc3)cc2)c1` was 5.35 µM (active).
`CC(=O)N1c2ccc(-c3ccc(C(=O)O)cc3)cc2C(Nc2ccc(Cl)cc2)CC1C` (stereo not given): the “activity change, negative = inhibition” value is -2.61% (inactive).
For `CC1CCN(c2cc(NC(=O)c3ccccc3)ncn2)CC1`, the “activity change, negative = inhibition” value was -1.56% (inactive).
In the case of `Cc1ccc(C(=O)N2CCN(c3ccc([N+](=O)[O-])cc3)CC2)cc1Cl`, the “activity change, negative = inhibition” value was -24.9% (inactive).
On to `CCC[C@@H](NC(=O)N1C(=O)C(CC)(CC)[C@@H]1Oc1ccc(C(=O)N2CCN(C)CC2)cc1)c1ccc2c(c1)OCO2`, for which the Potency is 16.9 µM (active).
Regarding `Cc1nc(C)c2c(n1)N(Cc1ccc(-c3ccccc3-c3nn[nH]n3)cc1)C(=O)CC2`, the “activity change, negative = inhibition” value is -2.72% (inactive).
On to `O=C(Nc1ncc(SCCN2CCCC2)s1)C1(c2ccc(S(=O)(=O)C3CC3)cc2)CC1C1CCCCC1` (stereo not given), for which the Potency is 21.3 µM (active).
Still for that read-out and setting: the value for `COc1cccc(NC[C@@H](O)Cn2c3ccc(Br)cc3c3cc(Br)ccc32)c1` was 8.49 µM (active); that for `COc1cccc(CNC(=O)Nc2nc(-c3ccncc3)cs2)c1` was 0.601 µM (active); that for `COc1cc2nc(-c3cc(F)ccc3O)nc(N[C@@H]3CNC[C@H]3C(C)(C)O)c2cc1OC` was 19 µM (active).
As to `COc1ccc2c(c1)C[C@H](C(=O)Nc1ccc(-c3cn[nH]c3)cc1OCCN(C)C)CO2`, the Potency is 9.52 µM (active).
As for `COc1cc(-c2cc(-c3ccc(N4CCNCC4)cc3)cnc2C)cc(OC)c1OC`, the “activity change, negative = inhibition” value was -1.32% (inactive).
With `COc1ccc(C2(CNC(=O)[C@](C)(Cc3c[nH]c4ccccc34)NC(=O)Nc3ccc([N+](=O)[O-])cc3)CCCCC2)nc1`, the Potency was 3.01 µM (active).
With `CCOC(=O)c1cnn(-c2ccc(NC(=O)C(Cl)=C(Cl)Cl)cc2)c1C(F)(F)F`, the Potency is 15.1 µM (active).
`O=C(Nc1ccc(F)cc1)N1CCc2ccccc2C1c1ccc(C(F)(F)F)cc1` (stereo not given): the Potency is 9.52 µM (active).
`Cc1[nH]c(/C=C2\C(=O)Nc3ccccc32)c(C)c1CCC(=O)O`: the “activity change, negative = inhibition” value is -16.3% (inactive).
As for `C[C@@H](O[C@H]1OCCN(Cc2n[nH]nc2CN(C)C)[C@H]1c1ccc(F)cc1)c1cc(C(F)(F)F)cc(C(F)(F)F)c1`, the Potency was 15.1 µM (active).
Consider `Cc1ccc2c(Nc3ccc(Cl)cc3)nccc2c1Nc1ncccc1-c1ncnc2nc[nH]c12`, for which the Potency was 12 µM (active).
Consider `Cc1cc(C)c(NC(=O)N(Cc2ccc3c(c2)Cc2ccccc2-3)C2CCCCCC2)c(C)c1`, for which the “activity change, negative = inhibition” value was -25.5% (inactive).
`O=[N+]([O-])c1ccc(-[n+]2nc(-c3ccccc3)nn2-c2ccc(I)cc2)cc1`: the Potency was 5.35 µM (active).
On to `CN(CC[C@@H](Oc1ccc(-c2ccccc2)cc1)c1ccc(F)cc1)CC(=O)O`, for which the “activity change, negative = inhibition” value is -23.3% (inactive).
Take `O=C1CC[C@H](C(=O)O)N1`: the “activity change, negative = inhibition” value is -1.18% (inactive).
On the same count and under the same terms, as for `C=C1C(=O)O[C@@H]2[C@H]3O[C@]3(C)CC/C=C(\C)CC[C@@H]12`, the figure is -13.4% (inactive).
Consider `COc1ccc(C(=O)N(CCC(C)C)Cc2nc(C)c(C)n2Cc2ccccc2C)c(OC)c1`, for which the Potency is 0.952 µM (active).
As to `COc1ccc2c(c1)CN(C(=O)CCN1CCC(Cc3ccccc3)CC1)CCS2`, the Potency was 0.536 µM (active).
Regarding `CC1CN(CC(=O)Nc2ccc3c(c2)Cc2cccc(-c4cc(=O)cc(N5CCOCC5)o4)c2S3)CC(C)O1` (stereo not given), the “activity change, negative = inhibition” value is -19.4% (inactive).
`Cc1ccc(-c2nnc(Nc3ccc(Br)cc3)c3ccccc23)cc1S(=O)(=O)NCc1nc2ccccc2[nH]1`: the Potency is 3.38 µM (active).
Take `CNCc1ccc(C)c(NC(=O)c2ccc(Nc3nc(-c4ccccc4)c4ccccc4n3)cc2)c1`: the Potency was 12 µM (active).
As to `Cc1nccn1CC1CCC2C(C1=O)c1ccccc1N2C` (stereo not given), the Potency was 12 µM (active).
For `NC(=Nc1ccc(CCNCc2cccc(Cl)c2)cc1)c1cccs1`, the Potency is 0.477 µM (active).
Regarding `CN(C)C(=O)c1cc2cnc(Nc3ccc(N4CCNCC4)cn3)nc2n1C1CCCC1`, the “activity change, negative = inhibition” value was 4.11% (inactive).
As to `Cc1c2oc3c(C)ccc(C(=O)N[C@@H]4C(=O)N[C@@H](C(C)C)C(=O)N5CCC[C@@H]5C(=O)N(C)CC(=O)N(C)[C@@H](C(C)C)C(=O)O[C@H]4C)c3nc-2c(C(=O)N[C@@H]2C(=O)N[C@@H](C(C)C)C(=O)N3CCC[C@@H]3C(=O)N(C)CC(=O)N(C)[C@@H](C(C)C)C(=O)O[C@H]2C)c(N)c1=O` (I: [aThr]V[dP][Sar][NMeV] / II: [aThr]V[dP][Sar][NMeV]; ester I:1-I:C, II:1-II:C; linker I:N-II:N via Actinocin(9to1)), the “activity change, negative = inhibition” value was -28.6% (inactive).
`C[C@H](NC(=O)C(C)(C)Oc1ccc(C(F)(F)F)cn1)[C@@H](Cc1ccc(Cl)cc1)c1cccc(C#N)c1`: the Potency was 1.9 µM (active).
Consider `CC(C)c1ccc(NC(=O)C(c2ccccc2)N(C)C(=O)Cc2c[nH]c3ccccc23)cc1` (stereo not given), for which the Potency is 10.7 µM (active).
Still for that read-out and setting: as for `O=S(=O)(c1cccc2ccccc12)n1ccc2ccc(N3CCN4CCCC4C3)cc21` (stereo not given), the figure is 2.68 µM (active); as for `CC(C)(C)c1ccc(CNC(=S)NCc2ccc(NS(C)(=O)=O)c(F)c2)cc1`, 3.38 µM (active).
In the case of `CC1CCC(n2c3cnccc3c3cnc(Nc4ccc5c(n4)CCN(C(=O)CO)C5)nc32)CC1` (stereo not given), the “activity change, negative = inhibition” value was -16.5% (inactive).
For `CC(C)n1cnc2c(Nc3cccc(Cl)c3)nc(NCCO)nc21`, the Potency was 16.9 µM (active).
